Compound activity from PubChem.
HTT aggregate – mutant huntingtin aggregation inhibition. PC12 HttQ103-GFP aggregates, Acumen cytometry, 40 h. 1.1% of 220,000 active. Potency, µM (top dose mostly 46.1 µM), inactives show top-dose activity change, negative = inhibition, hits mostly inhibitors; note: potency is the fitted concentration of half-maximal effect; % is set by controls: 0 for no effect and ±100 for the full control effect; nearly all actives have a fitted effect of over 60% in size
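Aggregates are detected as GFP objects 1–25 µm with signal 6 STDEV over background in lysates of induced PC12 cells. These carry Huntingtin exon 1 with 103 glutamines fused to GFP under an ecdysone promoter; compounds titrated.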
GoLoco inh red – blocks human Gai1 binding to RGS12 GoLoco peptide, red readout; P63096; Gai1:RGS12 GoLoco peptide FP, rhodamine, 10 min; Potency, µM (doses to about 61.6 µM), inactives show at the highest dose activity, negative = inhibition, usual class: inhibitors; 0.44% of 230,000 active; active = well fitted inhibition curve with a large enough effect, not every such curve was filed as active; inactive = no such curve, though single readings can be large or run the other way; note: potency is the fitted concentration of half-maximal effect; % is set by controls: 0 for no effect and ±100 for the full control effect; nearly all actives have a fitted effect of over 30% in size
Target sequence (P63096 whole entry, looked up): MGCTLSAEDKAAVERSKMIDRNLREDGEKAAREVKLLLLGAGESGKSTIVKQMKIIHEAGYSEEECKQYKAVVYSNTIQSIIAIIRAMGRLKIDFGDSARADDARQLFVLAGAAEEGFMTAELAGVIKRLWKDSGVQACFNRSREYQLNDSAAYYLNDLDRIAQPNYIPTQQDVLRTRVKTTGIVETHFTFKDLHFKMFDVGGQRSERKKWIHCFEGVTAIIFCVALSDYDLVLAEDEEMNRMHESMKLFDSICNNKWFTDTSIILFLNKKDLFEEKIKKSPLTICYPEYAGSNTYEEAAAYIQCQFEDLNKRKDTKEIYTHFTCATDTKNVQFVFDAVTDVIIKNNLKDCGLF
HTT ATP protect – cytoprotection in Huntington HTT-Q103 PC12 cell model; PC12 HTT-Q103 induced, cytoprotection, ATP luminescence, 40 h; Potency, µM (series often up to 56.4 µM), for the others: cytoprotection (ATP increase), hits mostly activators; 0.14% of 230,000 active; AID 1471; note: potency is the fitted concentration of half-maximal effect; % of control where 0% means no effect; nearly all actives have a fitted effect of over 45% in size
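Readout: ATPlite luminescence (ATP level). Model: stable PC12, inducible Htt exon1 Q103-GFP. Inducer: tebufenozide, 100 nM final. Compounds: dose series. No G418 in medium.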
JMJD2E inh – blocks human JMJD2E demethylase activity; B2RXH2; JMJD2E catalytic domain, FDH-coupled NADH fluorescence (FDH is formaldehyde dehydrogenase); Potency, µM (doses to about 57.1 µM), for the others: top-dose activity change, negative = inhibition, hits mostly inhibitors; 1.6% of 230,000 active; AID 2147; active = well fitted inhibition curve with a large enough effect, not every such curve was filed as active; inconclusive = small, poorly fitted or top-dose-only effect, or another doubt; inactive = no such curve, though single readings can be large or run the other way;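 note: potency is the fitted concentration of half-maximal effect; 0% = wells with enzyme and -100% = buffer wells without enzyme; nearly all actives have a fitted effect of over 50% in size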
VDR inh – blocks the human vitamin D receptor; P11473; VDR-SRC2-3 peptide fluorescence polarization, 2 h; Potency, µM, inactives show max response, negative = inhibition, hits mostly inhibitors; 0.93% of 400,000 active; AID 504847; note: potency is the fitted concentration of half-maximal effect; % is set by controls: 0 for no effect and ±100 for the full control effect
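Fluorescence polarization assay of small-molecule disruption of VDR binding to coregulator peptide SRC2-3. Compounds and controls pin-transferred, then read after 2 h incubation at ambient room temperature.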
FBPA coupling cs – inhibits coupling enzyme system, counter-screen for aldolase hits; activity change, negative = inhibition, % at 58.2 µM, hits read low; AID 2472; coupling enzyme system counterscreen, AmpLite Red fluorescence; 0.67% of 290,000 active; in the data active = activity change below about -30%; note: % is set by controls: 0 for no effect and ±100 for the full control effect
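Fluorescence at 525 nm excitation and 598 nm emission measured inhibition of the coupled detection system without aldolase. Compounds (at 57.5 uM final) were preincubated 10 min at room temperature with coupling enzyme reagent before a 20 min substrate/AmpLite Red step.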
Numbers without * were called inactive; ? = inconclusive; nt = not tested or not shown; [ ] = dose if it differs, or a comment. Rows were chosen to be rich in hits. Some 2.3% of all compounds tested hit in one or more screens of this group. Unless noted, calls come from the whole dose curve; as a rule, active = well fitted curve in the direction sought with a large enough effect; inconclusive = small, poorly fitted or top-dose-only effect, or another doubt; inactive = no such curve, though single readings can be large; an effect the other way counts as inactive or inconclusive.

SMILES | HTT aggregate | GoLoco inh red | HTT ATP protect | JMJD2E inh | VDR inh | FBPA coupling cs
CCOc1ccc(-c2cc(C)n3nc(C(=O)Nc4cc(Cl)ccc4O)cc3n2)cc1 | nt | nt | nt | nt | 4.5% | nt
COc1cc(CN2CCN(CCCc3ccccc3)C(CCO)C2)cc(OC)c1O (stereo unspecified) | nt | nt | nt | nt | -24.0% | -41.0*
Cc1cc(C)cc(NC(=O)CSc2nc(CSc3ccc(Cl)cc3)cc(=O)[nH]2)c1 | -19.7%[9.22 µM] | 11.8% | 6.1%[10 µM] | -3.6% | 13.8% | 8.9
CC(C)(C)c1ccc(CN2N=Nc3ccccc3S2(=O)=O)cc1 | -10.4%[9.22 µM] | 0.2% | -47.0% | -28.4% | 50.1µM* | -48.7*
Cc1ccccc1N1CCN(S(=O)(=O)c2ccc3oc(=O)ccc3c2)CC1 | 10µM* | 3.2% | 1.7%[10 µM] | 0.1% | 8.9% | -0.5
O=C(/C=C/c1ccccc1Cl)c1ccc(O)cc1 | -9.0%[9.22 µM] | 1.0% | 2.3%[10 µM] | 6.5% | ? | -0.8
CC1CN(Cc2c(O)ccc3c2oc(=O)c2ccccc23)CC(C)O1 (stereo unspecified) | 8.8%[9.22 µM] | -7.9% | 7.6%[10 µM] | 28.2µM* | -13.0% | -6.0
Cc1cc(C(=O)N/N=C/c2ccc(Cl)c([N+](=O)[O-])c2)c(C)n1-c1ccc(F)cc1 | ? | 11.6% | -12.7%[10 µM] | 22.4µM* | 6.4% | 7.4
C=CCN=c1scc(-c2ccc(F)cc2)n1/N=C/c1ccccn1 | -23.3% | -1.7% | 36.7%[10 µM] | 20.6% | -4.8% | -5.8
c1ccc(-c2nn3c(Cn4nnc5ccccc54)nnc3s2)nc1 | 7.9% | -60.4% | -14.1% | ? | -14.9% | -0.1
CCCC[n+]1ccn(-c2nc3ccccc3nc2[N-]S(=O)(=O)c2ccc(Cl)cc2)c1 | -18.6%[9.22 µM] | -12.4% | 19.3%[10 µM] | ? | 1.7% | 0.3
Cc1ccc2cc(C3C(C#N)=C(N)Oc4c3ccc3cccnc43)c(=O)[nH]c2c1 (stereo unspecified) | 2.51µM* | 9.9% | -57.6% | ? | -1.5% | -39.1*
N#CC1=C(N)NC(SCC(=O)O)=C(C#N)C12CCCC2 | -7.0% | 31.6% | -4.4% | ? | 0.3% | 6.2
C[C@H]([C@H](C)N1CC(=O)NC(=O)C1)N1CC(=O)NC(=O)C1 | nt | -14.4% | -26.1% | nt | 44.7µM* | 0.8
CCOc1ccc(N=C/C=C/c2ccccc2)c(O)c1 | -3.3%[9.22 µM] | 40.7% | 16.1%[10 µM] | 10µM* | ? | -32.1*
COc1ccc(Oc2ccc(/C=C/C(=O)c3ccc(O)cc3)cc2[N+](=O)[O-])cc1 | 12.6µM* | -0.3% | nt | -16.1% | ? | -0.3
Cc1nnc(SCC2=C(C(=O)O)N3C(=O)C(NC(=O)COc4ccc(F)cc4)C3SC2)s1 (stereo unspecified) | nt | nt | nt | nt | 79.4µM* | nt
CN1CCc2c(sc3c2C(=O)NC(c2ccc(OC(=O)c4ccc(C(C)(C)C)cc4)cc2)N3)C1 (stereo unspecified) | nt | nt | nt | nt | 22.9% | nt
Cc1ccc(C(=O)Nc2ccc(Cc3ccncc3)cc2)cc1[N+](=O)[O-] | 12.6µM* | -2.7% | -49.4% | -0.6% | -8.7% | 0.4
C=C(CN(C)C)C(=O)c1cc(OC)c(OC)cc1OC | nt | nt | nt | nt | 50.1µM* | nt
Cc1ccc(/C=C2/CNC/C(=C\c3ccc(C)cc3)C2=O)cc1 | nt | nt | nt | nt | 2µM* | 1.2
CCN(C(=O)COc1ncnc2sccc12)c1ccccc1 | -7.6% | 4.9% | 1µM* | -2.2% | 4.8% | 2.4
Cc1sc2ncnc(N3CCCCC3)c2c1C | -32.0% | -9.2% | 10.1% | -2.0% | 7.3% | 2.1
c1ccc2c(c1)OCCc1c-2[nH]c2ccccc12 | nt | nt | nt | nt | 5.0% | -2.6
CC(C)n1c(N)c(C#N)c2ccc([N+](=O)[O-])cc2c1=O | -6.9%[9.22 µM] | 10.1% | -5.5%[10 µM] | -24.1% | -5.1% | -3.2
CC1=C(C(=O)OCC(C)C)C(c2cccc(F)c2)N2C(=O)C(C)SC2=N1 (stereo unspecified) | 4.4% | 4.6% | 11.8%[10 µM] | 2.9% | 8.2% | 1.3
CCCCc1ccc(S(=O)(=O)Nc2nnc(C)s2)cc1 | nt | nt | nt | nt | ? | 4.0
